High-throughput results deposited in PubChem by National Center for Advancing Translational Sciences (NCATS).
An excerpt weighted towards active compounds, which were near 22% of everything screened.
Pf growth 96h: Primary qHTS for delayed death inhibitors of the malarial parasite plastid, 96 hour incubation; P. falciparum luciferase reporter growth, 96 h; AID 504834, 2011; Potency, µM (highest dose often 28.7 µM), most hits filed as inhibitors; hit rate 6.9% among 320,000
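Delayed-death screen, second-generation endpoint: infected erythrocytes, 2% hematocrit, 0.05% parasitemia final; 96 hours at 37 C, 5% CO2; luciferase detection reagent; luminescence decrease equals reduced growth.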
LmPK inhibitor: qHTS Assay for Inhibitors of Leishmania Mexicana Pyruvate Kinase (LmPK) | hit rate 0.37% among 290,000 | Q27686 | purified LmPK, Kinase-Glo ATP luminescence, 1 h | AID 1721, 2009 | Potency, µM (top dose mostly 57.5 µM), hits mostly inhibitors
Target sequence (Q27686 whole entry, looked up): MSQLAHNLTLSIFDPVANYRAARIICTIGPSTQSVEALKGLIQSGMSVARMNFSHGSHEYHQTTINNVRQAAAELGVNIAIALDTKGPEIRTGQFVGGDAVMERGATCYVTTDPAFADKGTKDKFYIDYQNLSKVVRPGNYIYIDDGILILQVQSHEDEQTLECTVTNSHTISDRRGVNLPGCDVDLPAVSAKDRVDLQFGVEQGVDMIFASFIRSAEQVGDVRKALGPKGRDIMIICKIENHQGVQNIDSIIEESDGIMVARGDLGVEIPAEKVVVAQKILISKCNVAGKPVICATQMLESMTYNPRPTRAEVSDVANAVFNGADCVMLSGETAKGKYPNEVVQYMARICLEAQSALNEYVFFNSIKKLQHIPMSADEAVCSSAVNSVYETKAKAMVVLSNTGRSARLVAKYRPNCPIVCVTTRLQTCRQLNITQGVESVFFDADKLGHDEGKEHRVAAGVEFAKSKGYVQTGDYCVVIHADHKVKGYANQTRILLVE
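Kinase-Glo luminescence read after 1 h RT reaction of 0.1 nM LmPK with 0.5 mM PEP and 0.1 mM ADP. Activity scaled between uninhibited and enzyme-free controls.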
Pf growth 48h: Primary qHTS for delayed death inhibitors of the malarial parasite plastid, 48 hour incubation; P. falciparum luciferase growth in erythrocytes, 48 h; Potency, µM (series often up to 28.7 µM), usual class: inhibitors; hit rate 5.9% among 310,000; AID 504832, 2011
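First compound was added to culture medium, then infected red cells at 0.1% parasitemia and 2% hematocrit (final). After incubation at 37 C under 5% CO2, luciferase detection reagent was dispensed and light output recorded.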
Shiga toxin inh: A qHTS for Small Molecule Inhibitors of Shiga Toxin; AID 2315, 2010; Vero cells, Shiga toxin protein synthesis inhibition reporter; hit rate 9.2% among 290,000; inhibition, % at 38.7 µM; in the data active = inhibition mostly above about 28%, no sharp cut-off; inactive = mostly below about 43%
Cycloheximide cs: Cycloheximide Counterscreen for Small Molecule Inhibitors of Shiga Toxin. cell reporter, cycloheximide protein synthesis inhibition counterscreen. max response, %. hit rate 12% among 300,000. AID 2314, 2010; in the data active = max response mostly above about 13%, no sharp cut-off; inactive = mostly below about 14%; also: read at 38.3 µM for the half of the compounds with a filed dose
Numbers stand for hits; i = inactive; ? = inconclusive; nt = no result shown. Unless noted, calls follow the shape of the dose curve; as a rule, active = well fitted inhibition curve with a large enough effect; inconclusive = small, poorly fitted or top-dose-only effect, or another doubt; inactive = no such curve, though single readings can be large or run the other way.

SMILES | Pf growth 96h | LmPK inhibitor | Pf growth 48h | Shiga toxin inh | Cycloheximide cs
COc1cc(/C=C2\SC(N)=NC2=O)ccc1O | i | i | i | i | i
O=C(CCc1nc(-c2ccccc2Cl)no1)Nc1cccnc1 | i | i | i | i | i
C=C1CCC(OC(C)=O)C2(C)CCC3C(C)C(=O)OC3C12O (stereo not drawn) | i | i | i | i | i
CCCCN1C(=O)c2ccc(C(=O)Nc3cccc(C)c3C)cc2C1=O | i | i | nt | i | i
COc1cc(CO)ccc1OCc1ccc(Cl)nc1 | i | i | i | 149 | 51
O=C(COC(=O)CN1C(=O)C2CCCCC2C1=O)Nc1cc(S(=O)(=O)N2CCOCC2)ccc1Cl (stereo not drawn) | i | i | i | i | i
O=C(OCCc1ccccc1)c1cc(O)c(O)c(O)c1 | i | nt | i | nt | nt
Cc1occc1C(=O)NCc1nc(-c2ccc(Cl)cc2)no1 | i | i | i | i | i
COC(=O)c1c(-c2c(Cl)cccc2Cl)noc1NC(=O)N(C)C | i | i | i | i | i
CCOC(=O)c1cccc(NC(=O)C2CCCN(S(=O)(=O)c3c(C)nn(C)c3C)C2)c1 (stereo not drawn) | 9.3µM | i | nt | i | i
O=C(O)c1ccc(CSc2nnc(COc3ccccc3)o2)cc1 | i | i | i | i | i
OC[C@H]1O[C@@H](n2cnc3c(Nc4ccccc4)ncnc32)[C@H](O)[C@@H]1O | i | i | i | 108 | i
Cc1nc2cc(NC(=O)NC(C)(C)C)ccc2n1C | i | i | i | i | 17.9
N#Cc1c(-c2ccccc2)nc(SCC(=O)N(c2ccccc2)c2ccccc2)[nH]c1=O | 13µM | i | i | i | i
CCOC(=O)c1cnn(-c2ccccc2)c1NC(=O)CN1CCOCC1 | i | i | i | i | i
CCOc1ccccc1NC(=O)Nc1cc(C(=O)O)ccc1C | ? | i | i | i | i
CN1CCN(CCCN2c3ccccc3Sc3ccc(S(=O)(=O)N(C)C)cc32)CC1 | 3.6µM | nt | 13µM | nt | nt
Cc1cc[n+](C(C)C(=O)c2ccc(-c3ccccc3)cc2)cc1 (stereo not drawn) | i | i | 1.2µM | i | i
COc1ccc(CNCc2cc3c(C(C)(C)C)nn(-c4ccccc4)c3[nH]c2=O)cc1 | nt | i | 0.83µM | i | i
COc1ccc(Nc2nc(N)nc(CCl)n2)cc1 | i | i | i | 77.6 | 66.8
COc1cc(C(=O)NCCC(=O)NC2CCCCC2)cc(OC)c1OC | 9.28µM | i | i | i | i
COc1cccc(NC(=O)c2cc(Cl)nnc2Cl)c1 | ? | i | 3.7µM | i | i
COC(=O)C(c1ccccc1)C(C(=O)OC)c1ccccc1 (stereo not drawn) | i | i | i | i | i
O=C(/C=C/c1ccccc1)NCCc1nc2ccccc2[nH]1 | i | i | i | i | i
Nc1nc(-c2ccco2)cs1 | ? | i | i | i | i
SMILES | Pf growth 96h | LmPK inhibitor | Pf growth 48h | Shiga toxin inh | Cycloheximide cs
CN1CCSc2ccc(C(=O)Nc3ccc(Cl)cc3)cc21 | i | i | i | 59 | 37
Clc1cc2nc(-c3cccnc3Cl)[nH]c2cc1Cl | i | i | i | 105 | 29
CCCCNCc1cc(Cl)c(OCCC)c(OCC)c1 | 8.3µM | i | nt | i | i
Cc1noc(C)c1CSc1nc2sc3c(c2c(=O)n1C)CCCC3 | 1.65µM | i | nt | i | i
Cc1ccc(N=c2c([N+](=O)[O-])nn(-c3ccc4c(c3)OCCO4)n2O)c(Cl)c1 | i | i | i | 89 | 35
C=CCNC(=O)NC(=S)c1ccccc1 | i | i | i | i | 22.6
COc1cc(CN2C(=S)NC(C)(C)CC2(C)O)cc(OC)c1 (stereo not drawn) | i | i | i | i | i
CC(=O)c1cccc(CN2CCC(C(=O)Nc3ccc(Oc4cccnc4)cc3)CC2)c1 | ? | i | ? | i | i
O=c1c2ccccc2c(C=Nc2ccc(S(=O)(=O)N3CCCCC3)cc2)c(O)n1-c1ccc(Cl)cn1 | i | i | i | i | i
Cc1ccc(OCC(O)CNCc2ccc(F)cc2)cc1 (stereo not drawn) | ? | i | ? | i | i
O=C(CN(Cc1ccc(Cl)cc1)C(=O)CNS(=O)(=O)c1ccccc1)NCC1CCCO1 (stereo not drawn) | i | i | i | i | i
Cc1ccccc1Oc1ccccc1N | ? | i | i | i | i
COc1cc(C)c(NC(=O)COc2ccc3c(c2)CCC3)cc1OC | i | nt | i | nt | nt
Cc1cccc2c1ncc1c(=O)n(-c3ccccc3)[nH]c12 | ? | i | i | 90.5 | 29.6
N#CCCN(C(=O)COC(=O)c1cc(=O)c2ccccc2o1)c1ccccc1 | ? | nt | i | nt | nt
CC(CNC(=O)C1CCCN(S(=O)(=O)N2CCOCC2)C1)c1ccccc1 (stereo not drawn) | ? | i | ? | i | i
CN(C)c1ccc(N=Cc2cccn2C)cc1 | ? | i | i | 107 | 85
Cc1cccc(NC(=O)C2CCCN2S(=O)(=O)c2ccc(Cl)cc2)n1 (stereo not drawn) | i | i | i | i | i
COc1cc(/C=N/NC(=O)c2ccc(COc3cc(C)ccc3C(C)C)cc2)cc(OC)c1O | ? | i | ? | 20 | 34
CCN(CC)CCOC(=O)c1ccc(NC(=O)/C=C/c2cccs2)cc1 | ? | i | ? | 118 | 75
CC(=O)Oc1ccc2occ(-c3ccccc3)c2c1 | ? | i | i | 125.5 | 25.0
CCS(=O)(=O)Nc1cccc(C2=NN(S(=O)(=O)c3ccc(C)cc3)C(c3cccs3)C2)c1 (stereo not drawn) | i | i | ? | i | i
O=C(CCCn1c(=O)[nH]c2ccc(Br)cc2c1=O)NCc1ccc(Cl)cc1 | i | i | i | i | i
Cc1csc(Nc2ccccc2)n1 | i | i | i | 44 | 23
CN(C)S(=O)(=O)c1cccc(NC(=O)c2cc(-c3cccs3)nn2-c2cccc(Cl)c2)c1 | 15µM | i | ? | i | i
SMILES | Pf growth 96h | LmPK inhibitor | Pf growth 48h | Shiga toxin inh | Cycloheximide cs
COC(=O)c1ccc(C2C(C(=O)c3cc4ccccc4o3)=C(O)C(=O)N2c2cc(C)on2)cc1 (stereo not drawn) | 7.4µM | i | 9.3µM | i | i
Cc1csc(NC(=O)CCC(=O)N(CC(=O)NC2CCCC2)Cc2ccccc2)n1 | i | i | i | i | i
CCOc1ccc(N2C(=O)NC(=O)/C(=C\c3ccc(N4CCCCC4)o3)C2=O)cc1 | 13µM | i | ? | i | i
Cc1ccc(S(=O)(=O)N2CCN(C(=O)CCC(=O)NCc3ccc(F)cc3)CC2)cc1 | i | i | i | i | i
N#Cc1c(NC(=O)C2CC=CCC2C(=O)O)sc2c1CCCCCC2 (stereo not drawn) | i | i | i | i | i
O=C(COc1ccccc1)Nc1nc2cc3c(cc2s1)OCCO3 | i | i | i | i | 28
O=C(OCC(=O)N1CCCC1=O)c1nc(Cl)c(Cl)c(Cl)c1Cl | i | i | i | i | i
CC(C)CC(=O)NC(NCC1CCCO1)C(Cl)(Cl)Cl (stereo not drawn) | i | i | i | i | i
Cc1cc(C(=O)Nc2ccc3ccccc3c2)c(C)o1 | i | i | i | 96 | 32
O=C(NCCSc1ccccc1)c1ccc(Br)cc1 | ? | i | i | 81 | 48
Cc1nnc(SCc2nnc(-c3ccc(Cl)cc3)o2)n1-c1ccccc1 | nt | i | ? | i | i
